Measured values reported in PubChem BioAssay (NCATS).
Where “and” joins values, the source holds several entries; their conditions need not be identical. Equal values may be shown once. Inconclusive results are not listed. Calls of active or inactive are those of the source. The call rests on the fitted dose curve; in most records, active means well fitted inhibition curve with a large enough effect; inconclusive means small, poorly fitted or top-dose-only effect; inactive means flat fitted curve, though single readings scatter.

Tested on: KB-3-1
Assay: Cytotoxic Profiling of Annotated Libraries Using Quantitative High-Throughput Screening (AID 1296008); further: nearly all actives have a fitted effect of over 60% in size
Conditions: Five cell lines viability, CellTiter-Glo ATP luminescence, 48-72 h; max response: active compounds read low
Method in brief: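 Cells exposed to compounds for 48 or 72 hr at 37 degrees Celsius. Viability read as ATP-coupled luminescence with CellTiter-Glo after 10 min at room temperature.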
On the % scale 0 is the no-effect control and ±100 the full control effect.

| Compound | max response |
| --- | --- |
| CCN(CC)C(=O)/C(Cl)=C(\C)OP(=O)(OC)OC | -1.44% (inactive) |
| O=C1CN=C(c2ccccc2)c2cc(Cl)ccc2N1CC1CC1 | 1.41% (inactive) |
| O=[N+]([O-])c1ccc(F)c([N+](=O)[O-])c1 | -19.8% (inactive) |
| CCCCCCCCOC(=O)c1ccccc1C(=O)OCCCCCCCC | -10% (inactive) |
| CCN1C[C@]2(COC)[C@H](O)C[C@H](OC)[C@@]34[C@@H]5C[C@@]6(O)[C@H](OC(=O)c7ccccc7)[C@@H]5[C@@](OC(C)=O)([C@@H]([C@H](OC)[C@H]23)[C@@H]14)[C@@H](O)[C@@H]6OC | 2.56% (inactive) |
| O=c1[nH]c(=O)n(Cl)c(=O)n1Cl | 7.09% (inactive) |
| CC1CCC(C(C)C)C(OC(=O)c2ccccc2N)C1 (centres undefined) | 24.6% (inactive) |
| C[C@@H]1[C@@H]2Cc3ccc(O)cc3[C@@]1(C)CCN2CC1CC1 | -3.25% (inactive) |
| CCC(N)Cc1c[nH]c2ccccc12 (centres undefined) | 3.31% (inactive) and -1.82% (inactive) |
| O=[N+]([O-])C(Br)(CO)CO | 1.16% (inactive) |
| CCOP(=O)(OCC)O/C(=C/Cl)c1ccc(Cl)cc1Cl | 11.5% (inactive) |
| CCC(C)(S(=O)(=O)CC)S(=O)(=O)CC | -12.7% (inactive) |
| N#CC1(N2CCCCC2)CCCCC1 | 9.38% (inactive) |
| CCCC(C)C1(CC)C(=O)NC(=O)NC1=O (centres undefined) | -12.9% (inactive) |
| CC(=O)OCC(=O)[C@H]1CC[C@H]2[C@@H]3CC[C@H]4C[C@H](O)CC[C@]4(C)[C@H]3C(=O)C[C@]12C | 2.82% (inactive) |
| C[C@@H](Cc1ccccc1)N(C)C | 9.66% (inactive) |
| Cn1sc(Cl)cc1=O | -13.7% (inactive) |
| N#CC(C#N)=Cc1cc(O)c(O)c(O)c1 | -23.8% (inactive) |
| C[C@@H]([C@H](O)c1ccccc1)N(C)C | 3.96% (inactive) |
| O=c1c2ccccc2[se]n1-c1ccccc1 | -5.46% (inactive) |

| Compound | max response |
| --- | --- |
| CCOC(=O)c1ccccc1C(=O)OCC | -4.85% (inactive) |
| C[C@H]1CC[C@]2(NC1)O[C@H]1C[C@H]3[C@@H]4CC[C@H]5C[C@@H](O)CC[C@]5(C)[C@H]4CC[C@]3(C)[C@H]1[C@@H]2C | -2.2% (inactive) |
| ClCC1CO1 (centres undefined) | -11% (inactive) |
| CCC1(C)CC(=O)NC(=O)C1 | 4.64% (inactive) |
| COc1ccc2c3c1O[C@H]1[C@@H](O)C=C[C@H]4[C@@H](C2)NCC[C@@]341 | 2.68% (inactive) and -3.7% (inactive) |
| ClC(Cl)(Cl)Cl | -1.06% (inactive) |
| C[C@@H](CO)NC(=O)[C@@H]1C=C2c3cccc4[nH]cc(c34)C[C@H]2N(C)C1 | 1.7% (inactive) |
| CNC1(c2ccccc2Cl)CCCCC1=O (centres undefined) | 3.79% (inactive) and -7.59% (inactive) |
| CCN(CC)C(=O)N[C@H]1C[C@@H]2c3cccc4[nH]cc(c34)C[C@H]2N(C)C1 | -7.12% (inactive) |
| c1ccc(C2(N3CCCC3)CCCCC2)cc1 | 2% (inactive) |
| c1csc(C2(N3CCCCC3)CCCCC2)c1 | 5.46% (inactive) |
| C[C@]12CC[C@H]3[C@@H](CCC4=C(O)C(=O)CC[C@@H]43)[C@@H]1CC[C@@H]2OC(=O)CCC1CCCC1 | -5.37% (inactive) |
| [O]=[Cd] | -8.4% (inactive) |
| COc1ccc(OC)c([C@@H](O)[C@H](C)N)c1 | -0.699% (inactive) |
| N#CN | -5.54% (inactive) |
| CN(C)[C@H](Cc1ccccc1)c1ccccc1 | 1.61% (inactive) |
| Clc1ccc(C(Cn2ccnc2)OCc2csc3c(Cl)cccc23)c(Cl)c1 (centres undefined) | -3.27% (inactive) |
| C=CCN(C1=NCCN1)c1c(Cl)cccc1Cl | 1.74% (inactive) |
| CCN(CC)CCO[C@H]1CC[C@@]2(C)C(=CC[C@@H]3[C@@H]2CC[C@]2(C)C(=O)CC[C@@H]32)C1 | -11.5% (inactive) |
